Rows were chosen to be rich in hits. Some 9.6% of all compounds tested hit in one or more screens of this group.
PostGolgi ctrl = yeast control strain growth, post-Golgi counter-screen. AID 738. efflux-deficient yeast background strain, growth absorbance A615, 16 h. inhibition, % at 10 µM. 98,000 tested, 5% active
hDAT+cocaine = human DAT dopamine uptake with cocaine, either direction | B-score at 10 µM | 110,000 tested, 1.3% active | LLC-PK1 hDAT cells, [14C]-dopamine uptake with cocaine IC80; actives deviate in either direction;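 active = Z score or B-score, a plate-position-corrected score, falls beyond the plate's 99.7% confidence bounds, in either direction; inactive = both scores lie inside the 99.7% bounds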;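 also: scored against the spread of the other compound wells on the same plate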
PLAP activator = activators of human placental alkaline phosphatase. activation fold at 20 µM. 96,000 tested, 1.2% active. purified PLAP enzyme, luminescent substrate read-out; stronger effect = higher value; in the data active = activation fold above about 2
PostGolgi yeast = growth inhibition of a yeast mutant, post-Golgi transport screen. post-Golgi transport phenotypic cell assay. inhibition, % at 10 µM. 98,000 tested, 0.9% active;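 also: yeast cells grown in 1536-well plates; yeast grown about 18 h at 30C before absorbance read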
Cav32 inh = inhibitors of human Cav3.2 T-type calcium channel | O95180 | Cav3.2-expressing cells, Fluo-4 calcium fluorescence FDSS; stronger effect = lower value | B-score at 10 µM | 100,000 tested, 4% active;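 active = single-dose well whose peak fluorescence ratio is a statistical outlier from its plate by either plate-standardised score or position-corrected B-score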
* marks the source's active call; other numbers are inactive results. Rule as the data show it, unless noted: active = inhibition above about 30%; inactive = the rest.

For CCn1cc(C(=O)NC2CCC(C)CC2)c(=O)c2cc(S(=O)(=O)N3CCCCC3)ccc21 (stereo not given) the results were PostGolgi ctrl 11.0, hDAT+cocaine 2.21*, PLAP activator 1.6, PostGolgi yeast -11.1 and Cav32 inh -7.18*.
For COc1cccc(OC)c1C(=O)OCC(=O)Nc1ccc(OC(F)(F)F)cc1 the results were PostGolgi ctrl 21.3, hDAT+cocaine 1.06, PLAP activator 1.8, PostGolgi yeast -5.0 and Cav32 inh -4.82*.
For O=C(CSc1nnc(-c2ccccc2)o1)N1CCc2ccccc2C1 the results were PostGolgi ctrl 5.9, PLAP activator 0.9, PostGolgi yeast 16.9 and Cav32 inh -0.605.
N#Cc1nc(COc2ccccc2Cl)oc1N1CCCCCC1 was read as PostGolgi ctrl 6.8, hDAT+cocaine -0.0164, PostGolgi yeast 0.5 and Cav32 inh 0.584.
Screening CC1=CC(=O)c2c(O)ccc(O)c2C1=O returned hDAT+cocaine 0.115 and Cav32 inh -5.47*.
Screening COC(=O)CCC(=O)OC1(C)C(=O)C=C2C=C(C3CC3)N(CC3CC3)C=C2C1=O (stereo not given) returned hDAT+cocaine -0.796 and Cav32 inh 0.526.
For Cc1ccc(S(=O)(=O)N2CCCN(S(=O)(=O)c3ccc4ccccc4c3)CC2)cc1 the results were hDAT+cocaine -1.42 and Cav32 inh -0.542.
Screening Cc1cc(NC(=O)CCC(=O)N(c2ccc(F)cc2)C(C(=O)NC2CCCC2)c2ccncc2)no1 (stereo not given) returned PostGolgi ctrl 8.1, PLAP activator 1.3 and PostGolgi yeast -1.3.
For CC(C)C(=O)Nc1cccc(-c2cnc3ccccc3n2)c1 the results were PostGolgi ctrl 0.8, hDAT+cocaine 2.7*, PLAP activator 0.8, PostGolgi yeast -7.3 and Cav32 inh -0.0626.
CC(CCc1ccccc1)NC(=O)CN1CCOc2ccccc21 (stereo not given) was read as hDAT+cocaine -0.0373 and Cav32 inh -2.94.
Screening NC(=O)[C@H]1CC2(CC(c3cccc(NC(=O)COc4ccc(Cl)cc4)c3)=NO2)CN1C(=O)Cc1ccc([N+](=O)[O-])cc1 (stereo not given in full) returned hDAT+cocaine -0.33 and Cav32 inh -0.408.
For CCOC(=O)c1[nH]c(=O)[nH]c1CSc1nc(C)cc(C)n1 the results were PostGolgi ctrl -11.1, hDAT+cocaine -0.157, PLAP activator 2.2*, PostGolgi yeast -5.4 and Cav32 inh 0.975.
For C=C(C)c1cccc(C(C)(C)NC(=O)NCCCN2CCCC2=O)c1 the results were PostGolgi ctrl 4.3, hDAT+cocaine -0.032, PLAP activator 2.3*, PostGolgi yeast -6.3 and Cav32 inh 0.0898.
Screening COc1cccc(NC(=O)CSc2nnc(-c3cc(-c4ccccn4)nc4ccccc34)o2)c1 returned PostGolgi ctrl 50.4*, hDAT+cocaine -0.0488, PLAP activator 1.3, PostGolgi yeast -7.5 and Cav32 inh 0.702.
For CCOC(=O)/C(C#N)=C/c1cc2ccccc2nc1Cl the results were PostGolgi ctrl 12.4, hDAT+cocaine -0.849, PLAP activator 0.9, PostGolgi yeast 8.8 and Cav32 inh -0.632.
Cc1cc(C)nc(N2CCCC(C(=O)Nc3ccc4nc(C)c(C)nc4c3)C2)n1 (stereo not given) was read as PostGolgi ctrl 8.0, hDAT+cocaine 1.41, PLAP activator 1.5, PostGolgi yeast 19.2 and Cav32 inh -0.000737.
COc1ccc(-n2c(C)cc(C(=O)Cn3c(NCCO)nc4ccccc43)c2C)cc1 was read as PostGolgi ctrl 19.2, hDAT+cocaine 2.13*, PLAP activator 1.6, PostGolgi yeast 10.6 and Cav32 inh -6.77*.
For CCCn1nnnc1NC(=O)c1ccc(C)cc1Cl the results were PostGolgi ctrl 4.7, hDAT+cocaine 0.024, PLAP activator 0.9, PostGolgi yeast 5.6 and Cav32 inh -0.58.
COc1ccc(NS(=O)(=O)c2cc(OC)ccc2NC(=O)c2cc(C)oc2C)cc1 was read as PostGolgi ctrl 1.2, hDAT+cocaine -0.242, PLAP activator 1.2, PostGolgi yeast -10.4 and Cav32 inh -2.26.
Screening CC(=O)Nc1sc2c(c1C(c1ccc(F)cc1)N1CCOCC1)CCCC2 (stereo not given) returned PostGolgi ctrl 19.4, hDAT+cocaine 0.794, PLAP activator 1.9, PostGolgi yeast -2.9 and Cav32 inh -7.15*.
Screening Cc1cc2nc3c(nc2cc1C)C1(C(=O)O)CCC3(C)C1(C)C (stereo not given) returned PostGolgi ctrl 31.6*, hDAT+cocaine -0.507, PLAP activator 1.1, PostGolgi yeast -7.5 and Cav32 inh -0.134.
Screening CC(=O)N1C=CN(C(C)=O)C(c2cn(C)c3ccccc23)C1c1cn(C)c2ccccc12 (stereo not given) returned PostGolgi ctrl 33.6*, hDAT+cocaine -0.107, PLAP activator 1.8, PostGolgi yeast -4.1 and Cav32 inh 0.061.
For COCc1cc(C)nc(OCC(=O)N/N=C/c2cccc(OC)c2)c1C#N the results were PostGolgi ctrl 7.1, hDAT+cocaine 0.321, PLAP activator 1.2, PostGolgi yeast -3.3 and Cav32 inh 0.902.
Screening O=[N+]([O-])c1ccc(Oc2cccc(Br)c2)c2ccncc12 returned PostGolgi ctrl 79.3*, hDAT+cocaine -0.274, PLAP activator 0.7, PostGolgi yeast 7.6 and Cav32 inh -0.347.
Screening Cc1ccc(C(=O)N/C(=C\c2ccc(-c3cc(Cl)ccc3Cl)o2)C(=O)NCc2cccnc2)cc1 returned PostGolgi ctrl 9.0 and PostGolgi yeast 1.3.
Screening CC(c1nnc(SCn2nnc3ccccc3c2=O)n1-c1ccc(Cl)cc1)N(C)C (stereo not given) returned PostGolgi ctrl 17.6, hDAT+cocaine 0.0516, PLAP activator 1.2, PostGolgi yeast 66.8* and Cav32 inh -0.0603.
For Cc1cc(N2CCN(C)CC2)nc2ccc(NC(=O)CCC(=O)NCc3ccco3)cc12 the results were PostGolgi ctrl 3.1, hDAT+cocaine 0.11, PLAP activator 1.5, PostGolgi yeast 6.6 and Cav32 inh 0.6.
CS(=O)(=O)N1CCC(C(=O)Nc2ccccc2Sc2ccccc2)CC1 was read as PostGolgi ctrl 7.8, hDAT+cocaine -0.139, PLAP activator 0.9 and PostGolgi yeast 3.4.
For Cc1c2cccn2cc[n+]1C the results were PostGolgi ctrl 5.7, hDAT+cocaine -0.589, PLAP activator 1, PostGolgi yeast 3.9 and Cav32 inh -0.721.
Screening Cc1ccc(CN2CCN(CC(=O)NC(C)CCc3ccccc3)C2=O)cc1 (stereo not given) returned PostGolgi ctrl 9.3, hDAT+cocaine 0.0395, PLAP activator 1.7, PostGolgi yeast 5.0 and Cav32 inh -5.7*.
